Bioassay records deposited in PubChem by National Center for Advancing Translational Sciences (NCATS).
Rows were chosen to be rich in hits. Some 13% of all compounds tested hit in one or more screens of this group.
G9a inh = qHTS Assay for Inhibitors of Histone Lysine Methyltransferase G9a. Histone-lysine N-methyltransferase EHMT2 (Homo sapiens), Q96KQ7. G9a H3K9 monomethylation, AlphaScreen, 2 h. Potency, µM (series often up to 102 µM), for the others: top-dose activity, negative = inhibition, actives largely listed as inhibitors. 350,000 tested, 8.8% active. AID 504332, 2011; note: potency is the fitted concentration of half-maximal effect; % is set by controls: 0 for no effect and ±100 for the full control effect; nearly all actives have a fitted effect of over 75% in size
Target sequence (Q96KQ7 913-1193 limits assumed): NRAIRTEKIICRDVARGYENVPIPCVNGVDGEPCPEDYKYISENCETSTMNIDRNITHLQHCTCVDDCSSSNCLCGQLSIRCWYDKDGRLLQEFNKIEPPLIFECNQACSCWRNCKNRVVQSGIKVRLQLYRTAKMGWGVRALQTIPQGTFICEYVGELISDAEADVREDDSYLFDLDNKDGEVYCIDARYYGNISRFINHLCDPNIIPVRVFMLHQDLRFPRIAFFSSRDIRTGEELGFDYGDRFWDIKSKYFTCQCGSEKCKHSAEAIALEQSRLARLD
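AlphaScreen read-out: biotin-H3K9 peptide (500 nM) methylation by 20 nM enzyme with 20 uM SAM, 2 h at room temperature after 15 min compound preincubation; anti-monomethyl H3K9 antibody plus donor/acceptor beads, 10 min dark.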
Sfp PPTase inh = qHTS Assay for Inhibitors of Bacillus subtilis Sfp phosphopantetheinyl transferase (PPTase); 4'-phosphopantetheinyl transferase ffp (Bacillus subtilis), Q9F4F7; Biochemical Sfp PPTase activity, qHTS; Potency, µM, for inactives: largest response in the series, negative = inhibition, usual class: inhibitors; 310,000 tested, 3.5% active; AID 1490, 2009;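 note: the enzyme is Sfp with the accession as filed and its product quenches rhodamine fluorescence; potency is the fitted concentration of half-maximal effect; 0% = enzyme reaction without inhibitor and -100% = no enzyme wells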
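With Hepes-Na pH 7.6 buffer containing 10 mM MgCl2, Sfp (15 nM) modified BHQ-2-YbbR (12.5 uM) using rhodamine-CoA (5 uM). Two reads 30 minutes apart at 525/598 nm yielded each well's rate.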
Lamin A splicing = qHTS Assay for Modulators of Lamin A Splicing. HeLa LMNA splicing GFP/RFP minigene ratio, 48 h. Potency, µM (series often up to 46.1 µM), without a hit: at the highest dose ratio change, negative = inhibition, usual class: inhibitors. 200,000 tested, 0.01% active; active = well fitted inhibition curve with a large enough effect in the signal ratio, with a control signal flat, not every such curve was filed as active; inconclusive = small, poorly fitted or top-dose-only effect, or effect the other way, or a change in a side signal; the % refers to the signal ratio; note: potency is the fitted concentration of half-maximal effect; % is set by controls: 0 for no effect and ±100 for the full control effect
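S3 HeLa cells stably expressing lamin A-EGFP splicing minigene plus DsRed2, 600 cells/well, 48 h compound exposure at 37C. Laser-scanning cytometry; analysed as GFP (500-530 nm)/RFP (575-640 nm) total intensity ratio; 0.5% DMSO vehicle.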
ALDH1A1 inh = qHTS Assay for Inhibitors of Aldehyde Dehydrogenase 1 (ALDH1A1); 220,000 tested, 7.3% active; Purified ALDH1A1, NADH fluorescence, propionaldehyde substrate; Potency, µM (top dose mostly 75.3 µM), for the others: top-dose activity, negative = inhibition, usual class: inhibitors; Aldehyde dehydrogenase 1A1 (Homo sapiens), P00352; active = well fitted inhibition curve with a large enough effect, not every such curve was filed as active; inconclusive = small, poorly fitted or top-dose-only effect, or another doubt; inactive = no such curve, though single readings can be large or run the other way;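 note: potency is the fitted concentration of half-maximal effect; plate controls were no enzyme wells and a reference inhibitor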
Target sequence (P00352 whole entry, looked up): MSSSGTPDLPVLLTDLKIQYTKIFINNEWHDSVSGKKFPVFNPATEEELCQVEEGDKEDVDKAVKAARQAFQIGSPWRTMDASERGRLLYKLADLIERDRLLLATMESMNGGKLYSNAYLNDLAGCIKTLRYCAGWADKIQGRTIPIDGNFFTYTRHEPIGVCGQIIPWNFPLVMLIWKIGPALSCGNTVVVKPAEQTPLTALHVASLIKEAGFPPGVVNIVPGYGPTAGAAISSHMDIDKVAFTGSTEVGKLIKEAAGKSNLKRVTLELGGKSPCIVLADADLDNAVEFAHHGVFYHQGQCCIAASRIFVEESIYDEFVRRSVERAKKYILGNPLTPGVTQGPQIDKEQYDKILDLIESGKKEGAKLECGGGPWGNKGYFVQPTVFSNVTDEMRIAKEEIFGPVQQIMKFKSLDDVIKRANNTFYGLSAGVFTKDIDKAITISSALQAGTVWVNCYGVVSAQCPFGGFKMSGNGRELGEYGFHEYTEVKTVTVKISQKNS
miR-21 reporter = qHTS Assay for Modulators of miRNAs and/orActivators of miR-21 | 340,000 tested, under 10 active | AID 2288, 2010 | HeLa miR-21 FLuc reporter, luciferase, 48 h | Potency, µM (doses to about 38.3 µM), for the others: at the highest dose activity change, positive = activation, actives largely listed as activators;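 note: % of control where 0% means no effect; miR-21 action dims this reporter so a rising signal means less miR-21 action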
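HeLa miR-21-FLuc reporter line, endogenous miR-21; 2000 cells/well in DMEM/10% FBS; compound titration up to ~40uM final, 48 h, 37 degree Celsius; luciferase detection reagent, 15 min lysis, CCD luminescence.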
KDM4E inh = qHTS Assay for Inhibitors of Human Jumonji Domain Containing 2E (JMJD2E). JMJD2E catalytic domain, FDH-coupled NADH fluorescence (FDH is formaldehyde dehydrogenase). Potency, µM (doses to about 57.1 µM), for the others: at the highest dose activity change, negative = inhibition, most hits filed as inhibitors. 230,000 tested, 1.6% active. AID 2147, 2009; active = well fitted inhibition curve with a large enough effect, not every such curve was filed as active; inconclusive = small, poorly fitted or top-dose-only effect, or another doubt; inactive = no such curve, though single readings can be large or run the other way;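 note: potency is the fitted concentration of half-maximal effect; 0% = wells with enzyme and -100% = buffer wells without enzyme; nearly all actives have a fitted effect of over 50% in size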
* marks the source's active call; other numbers are inactive results; ? = inconclusive; · = no result shown; ! = a repeat was not active; [ ] = remark or other dose. Unless noted, calls come from the whole dose curve; as a rule, active = well fitted curve in the direction sought with a large enough effect; inconclusive = small, poorly fitted or top-dose-only effect, or another doubt; inactive = no such curve, though single readings can be large; an effect the other way counts as inactive or inconclusive.

SMILES	G9a inh	Sfp PPTase inh	Lamin A splicing	ALDH1A1 inh	miR-21 reporter	KDM4E inh
CCOc1ccc(C(CC(=O)O)NC(=O)C2c3ccccc3Oc3ccccc32)cc1 (stereo unspecified)	9%[59 µM]	41%	-5%	11%	-5%	4%
Cn1ccnc1SCC(=O)c1cccc(Br)c1	?	-3%	-1%	?	-43%	5%
O=C(CN1C(=O)CCC1=O)Nc1nc(-c2ccc3ccccc3c2)cs1	9%	8%	·	0%	-39%	0%
COC(=O)[C@@]1(Cc2ccc(F)cc2)[C@H]2c3cc(C(=O)N(C)C)n(Cc4ccc(OC(F)(F)F)cc4)c3C[C@H]2CN1C(=O)c1ccccc1	50µM*	22%	?	10%	?	-10%
COc1ccc(S(=O)(=O)N2CCN(Cc3cc(OC)c(O)c(OC)c3)CC2)cc1	7.1µM*	-25%	·	·	0%	·
COc1ccc(C2CC(=O)N3CN(c4ccccc4F)CSC3=C2C#N)cc1OC (stereo unspecified)	3.2µM*	8.9µM*	12%	7.1µM*	-2%	28µM*
O=C(CSc1ncccn1)N1CCc2ccccc2C1	-24%	-15%	·	3%	-16%	-4%
Cc1sc2ncn(CC(=O)NCc3ccco3)c(=O)c2c1-c1ccccc1	·	6%	6%[46 µM]	4%	-3%	0%
Cc1ccc(C)c(NC(=O)CSc2nnc(CCCCCNC(=O)OC(C)(C)C)o2)c1	-24%[59 µM]	15%	-22%	9.5µM*	8%	1%
CCCOc1ccc(N2C(=O)CC(N(O)c3ccccc3)C2=O)cc1 (stereo unspecified)	?	-4%	-5%	?	-33%	-8%
COc1cccc(-n2c(Cc3cc(=O)[nH]c(=O)[nH]3)nnc2SCc2cccnc2)c1	50µM*	4%	-4%	-3%	0%	5%
COCC1CCN(Cc2c(C(=O)N3CCc4ccccc4C3)nc3ccc(Cl)cn23)C1 (stereo unspecified)	40µM*	-13%	·	·	-12%	·
OC[C@H]1O[C@@H](O[C@@H]2[C@@H](CO)O[C@](O)(CO)[C@H]2O)[C@H](O)[C@@H](O)[C@H]1O	·	16%	·	8%	·	2%
COc1ccc(NC(=O)CSc2nnc(-c3ccccc3Cl)n2Cc2ccco2)c(OC)c1	?	7.1µM*	-11%	14µM*	3%	-4%
CN1CCc2c(sc(NC(=O)c3cc4cc([N+](=O)[O-])ccc4s3)c2C(N)=O)C1	25µM*	-8%	·	0%	?	-5%
Fc1ccc(C(OCCCc2cnc[nH]2)c2ccc(F)cc2)cc1	45µM*!	·	?	-10%	·	-6%
O=C(CCCCCN1C(=O)c2ccccc2C1=O)Nc1ccc2c(c1)OCCO2	?	-4%	-2%	28µM*	-5%	-8%
COc1cc2ccc(=O)oc2cc1O	-45%[12.7 µM]	4%	?	?	·	?
CCc1nn(CC(=O)N(CC)Cc2ccccc2)c(=O)c2cc3occc3n12	-5%[59 µM]	·	·	·	-12%	·
CC(C)(C)C(=O)Nc1c(C(=O)N2CCN(c3ccc(F)cc3)CC2)oc2ccccc12	?	·	4%[46 µM]	·	-1%	·
CSCCC(NC(=O)C1CCCC1)c1nnc2ccccn12 (stereo unspecified)	2%	18%	·	·	-1%	·
COC(=O)c1ccc(Cn2cc(/C=C\[N+](=O)[O-])c3ccccc32)o1	·	56µM*	·	·	?	·
Cc1ccc(N=C/C(C(=O)C(F)(F)F)=C(\O)c2ccco2)cc1Cl	45µM*	-12%	-2%	2.2µM*	-53%	?
COc1ccc(NC(=O)CSc2nnc(Cc3cccs3)n2-c2ccc(C)cc2)cc1	35µM*	6%	-6%	16µM*	2%	9%
OC(COC(c1ccc(F)cc1)c1ccc(F)cc1)CN1CCCC(C(F)(F)F)C1 (stereo unspecified)	11µM*	-24%	·	·	0%	·
SMILES	G9a inh	Sfp PPTase inh	Lamin A splicing	ALDH1A1 inh	miR-21 reporter	KDM4E inh
O=[N+]([O-])c1cc([N+](=O)[O-])c(Oc2cc(Cl)ccc2Cl)cc1NC1CCCCCCC1	40µM*	-3%	·	·	0%	·
C[C@H](NCc1ccccc1)c1ccccc1	·	14%	·	·	·	·
O=c1oc2ccccc2c(O)c1C=Nc1cccnc1	50µM*	20%	-15%[46 µM]	-3%	0%	-26%
O=C(CSc1nnc(Cc2cc(=O)[nH]c(=O)[nH]2)n1-c1ccc(F)cc1)NC1CCCC1	79µM*	-8%	-5%	-10%	1%	1%
COC(=O)[C@H](C)NC(=O)Nc1ccc(Oc2ccccc2)cc1	-22%	1%	-6%	-13%	-6%	5%
COC1CCCN(Cc2nc(Cc3ccccc3F)no2)C1 (stereo unspecified)	5%	26%	6%[46 µM]	5%	-12%	15%
Cn1c(=O)[nH]c(=O)c2c1nc(SCC(O)CCl)n2Cc1ccccc1 (stereo unspecified)	·	40µM*	·	·	-16%	·
O=[N+]([O-])c1cccc(-c2csc(N/N=C/c3cccc(O)c3)n2)c1	35µM*	50µM*	·	-4%	12%	-2%
O=C(NCc1ccccc1Cl)C(=O)NCC(c1ccco1)S(=O)(=O)c1cccs1 (stereo unspecified)	-20%[59 µM]	·	5%[46 µM]	·	-1%	·
C#CCCCCCCCCCCCC(O)CC(O)CO (stereo unspecified)	-9%[2.33 µM]	12%	·	1%	·	1%
CCn1c(CSc2ncccn2)nnc1SCC(=O)N1CCc2ccccc21	-32%[59 µM]	3%	?	20µM*	-2%	8%
O=C(CCCn1c(=O)c2cccn2c2cccnc21)Nc1ccccc1C(F)(F)F	-6%[59 µM]	·	·	·	3%	·
O=C(C1CCN(C2CC(=O)N(c3cccc(Cl)c3)C2=O)CC1)N1CCCCCC1 (stereo unspecified)	10µM*	8%	-5%	20µM*	-5%	3%
CC(C)(C)c1cc(C(=S)N2CCN(CCO)CC2)cc(C(C)(C)C)c1O	?	3.2µM*	22%	18µM*	-7%	-24%
CCCn1c(=O)c2[nH]c(-c3ccc(OCC(=O)Nc4ccc(C#N)cc4)cc3)nc2n(CCC)c1=O	27%[59 µM]	-3%	?	-3%	·	?
Cc1ccnc(NCc2ccc(Br)cc2)c1	0%	13%	·	·	-21%	·
CCN(CC)S(=O)(=O)c1ccc(C(=O)NCc2n[nH]c(=S)n2-c2ccc(Cl)c(Cl)c2)cc1	16µM*	?	·	1.4µM*	-6%	15%
COc1cc(OC)c(OC)cc1/C=N/N(C)c1ccccc1	8.9µM*	?	17%	-4%	-9%	-3%
CCSc1nc2ccccc2n1C(=O)/C=C\c1ccc(OC)c(OC)c1	40%[12.7 µM]	50µM*	?	10%	-11%	0%
CC(=O)N1CC(=O)N(c2ccccc2)C1=O	35%	31%	·	·	2%	·
Cc1c(-c2ccccc2)n(-c2ccc(Cl)cc2)c2nc3c(c(=O)n(C)c(=O)n3C)n12	7%[59 µM]	·	0%[46 µM]	·	-5%	·
CC(C)CC(=O)Nc1cc([N+](=O)[O-])ccc1Cl	18%[59 µM]	2%	4%	2%	-6%	2%
Cc1nc(NC(=O)CSC2=NCCS2)sc1C(=O)N(C)C	·	1%	·	·	6%	·
